Test results published in the supplement of paper PMC7411054.
Structures can show the parent of a compound that is named as a salt.

system: WPMY1-ACTB-RAB5A; assay: phenotypically active (imaging signature differs from DMSO and reproducible) at any of 0.3-9 uM (binary (1 = active, 0 = inactive)); higher = active; conditions: treatment time: 24 h
Outline: (§1)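 Each of fifteen gene-edited A549, HepG2 and WPMY1 reporter lines, marked with BFP for segmentation and GFP and RFP/FusionRed, was treated in four wells at 0.3, 1, 3 or 9 µM for 24 h prior to live imaging. Normalisation of per-well live-cell features used solvent control wells. Deviation needed ≥3 of 4 wells beyond the 95th percentile of control Euclidean distances, and reproducibility needed a median replicate Pearson correlation above the 95th percentile of non-replicates. Both were required for phenotypic activity.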

Compound	phenotypically active
CC1(C)CCC(C)(C)c2cc(C3(c4ccc(C(=O)O)cc4)OCCO3)ccc21	0 (inactive)
CCCCCCCCCN1C[C@H](O)[C@@H](O)[C@H](O)[C@H]1CO [N-Nonyldeoxynojirimycin]	0 (inactive)
CC(=O)O[C@H]1C[C@@H]2CC[C@@H]3[C@H](CC[C@@]4(C)[C@H]3C[C@H]([N+]3(C)CCCCC3)[C@@H]4OC(C)=O)[C@@]2(C)C[C@@H]1N1CCCCC1 [vecuronium]	0 (inactive)
O=C(O)c1cc(/N=N/c2ccc(O)c(C(=O)O)c2)ccc1O [olsalazine]	0 (inactive)
CCOC(=O)[C@H](CCc1ccccc1)N[C@H]1CCc2ccccc2N(CC(=O)O)C1=O [benazepril]	0 (inactive)
O=C(c1ccccc1)c1ccc2n1CCC2C(=O)O (stereo not given) [ketorolac]	0 (inactive)
CN1C(=O)CC[C@H]1c1cccnc1 [(-)-Cotinine]	0 (inactive)
CN1C(=O)OC(C)(C)C1=O [trimethadione]	0 (inactive)
CCC(=C(CC)c1ccc(O)cc1)c1ccc(O)cc1 (stereo in doubt) [diethylstilbestrol]	0 (inactive)
CCOc1cc(CC(=O)N[C@@H](CC(C)C)c2ccccc2N2CCCCC2)ccc1C(=O)O [repaglinide]	0 (inactive)
O=C(Cn1ccnc1[N+](=O)[O-])NCc1ccccc1 [benznidazole]	0 (inactive)
CCCc1nn(C)c2c(=O)[nH]c(-c3cc(S(=O)(=O)N4CCN(C)CC4)ccc3OCC)nc12 [Sildenafil citrate]	0 (inactive)
CCN(CC)CC(=O)Nc1c(C)cccc1C [lidocaine]	0 (inactive)
COc1ccc([C@@H]2Sc3ccccc3N(CCN(C)C)C(=O)[C@@H]2OC(C)=O)cc1 [diltiazem]	0 (inactive)
COc1ccc(CCN(C)CCCN2CCc3cc(OC)c(OC)cc3CC2=O)cc1OC [zatebradine]	0 (inactive)
CC(C)NCC(O)c1ccc(O)c(O)c1 (stereo not given) [Isoproterenol hydrochloride]	0 (inactive)
O=C(O)c1ccc(O)c2ncccc12	0 (inactive)
NCCCC[C@H](N[C@@H](CCc1ccccc1)C(=O)O)C(=O)N1CCC[C@H]1C(=O)O [lisinopril]	0 (inactive)
C#C[C@]1(O)CC[C@H]2[C@@H]3CCc4cc(OC5CCCC5)ccc4[C@H]3CC[C@@]21C [quinestrol]	0 (inactive)
O=C(NCc1ccccn1)Nc1nnc(-c2ccco2)o1	0 (inactive)
O=C1c2ccccc2C(Cc2ccncc2)(Cc2ccncc2)c2ccccc21	0 (inactive)
CCOC(=O)C(C)(C)Oc1ccc(Cl)cc1 [Clofibrate]	0 (inactive)
CC(C)(Sc1ccc(CCN(CCCCC2CCCCC2)C(=O)NC2CCCCC2)cc1)C(=O)O	0 (inactive)
O=c1[nH]cnc2c1ncn2[C@H]1CC[C@@H](CO)O1 [Didanosine]	0 (inactive)
CC(c1cc2ccccc2s1)N(O)C(N)=O (stereo not given) [zileuton]	0 (inactive)
COc1ccc2[nH]c(S(=O)Cc3ncc(C)c(OC)c3C)nc2c1 (stereo not given) [omeprazole]	0 (inactive)

system: WPMY1-CANX-COX4; assay: as above; conditions: treatment time: 24 h
Outline: as §1

Compound	phenotypically active
O=P(O)(O)C(O)(Cc1cccnc1)P(=O)(O)O [risedronate]	0 (inactive)
O=C(CCc1ccc(O)cc1)c1c(O)cc(O)cc1O[C@@H]1O[C@H](CO)[C@@H](O)[C@H](O)[C@H]1O [Phloridzin]	0 (inactive)
CC(C)NCCCC1(C(N)=O)c2ccccc2-c2ccccc21 [indecainide]	0 (inactive)
COc1c2occc2cc2ccc(=O)oc12 [methoxsalen]	0 (inactive)
CC(=O)N[C@@H](CC(=O)O)C(=O)N[C@@H](CCC(=O)O)C(=O)O [Spaglumic acid]	0 (inactive)
OCC(CO)N[C@H]1C[C@](O)(CO)[C@@H](O)[C@H](O)[C@H]1O [Voglibose]	0 (inactive)
CCOc1ccccc1OCCN[C@H](C)Cc1ccc(OC)c(S(N)(=O)=O)c1 [tamsulosin]	0 (inactive)
O=C1NC(=O)/C(=C\c2cccc(C(F)(F)F)c2)S1	0 (inactive)
NS(=O)(=O)c1cc(Cl)c(Cl)c(S(N)(=O)=O)c1 [diclofenamide]	0 (inactive)
CN1CCN2c3ncccc3Cc3ccccc3C2C1 (stereo not given) [Mirtazapine]	0 (inactive)
O=C1N(c2ccccc2)c2ccccc2C1(Cc1ccncc1)Cc1ccncc1 [linopirdine]	0 (inactive)
C[C@H]1[C@H](C)CC[C@]2(C(=O)O)CC[C@]3(C)C(=CC[C@@H]4[C@@]5(C)CC[C@H](O)C(C)(C)[C@@H]5CC[C@]43C)[C@H]12 [Ursolic acid]	0 (inactive)
CCOC(=O)[C@H](CCc1ccccc1)N[C@@H](C)C(=O)N1Cc2ccccc2C[C@H]1C(=O)O [quinapril]	0 (inactive)
CC1(C)CCC(C)(C)c2cc(C3(c4ccc(C(=O)O)cc4)OCCO3)ccc21	0 (inactive)
CCCCCCCCCN1C[C@H](O)[C@@H](O)[C@H](O)[C@H]1CO [N-Nonyldeoxynojirimycin]	0 (inactive)
CC(=O)O[C@H]1C[C@@H]2CC[C@@H]3[C@H](CC[C@@]4(C)[C@H]3C[C@H]([N+]3(C)CCCCC3)[C@@H]4OC(C)=O)[C@@]2(C)C[C@@H]1N1CCCCC1 [vecuronium]	0 (inactive)
O=C(O)c1cc(/N=N/c2ccc(O)c(C(=O)O)c2)ccc1O [olsalazine]	0 (inactive)
CCOC(=O)[C@H](CCc1ccccc1)N[C@H]1CCc2ccccc2N(CC(=O)O)C1=O [benazepril]	0 (inactive)
O=C(c1ccccc1)c1ccc2n1CCC2C(=O)O (stereo not given) [ketorolac]	0 (inactive)
CN1C(=O)CC[C@H]1c1cccnc1 [(-)-Cotinine]	0 (inactive)

Compound	phenotypically active
CN1C(=O)OC(C)(C)C1=O [trimethadione]	0 (inactive)
CCC(=C(CC)c1ccc(O)cc1)c1ccc(O)cc1 (stereo in doubt) [diethylstilbestrol]	0 (inactive)
CCOc1cc(CC(=O)N[C@@H](CC(C)C)c2ccccc2N2CCCCC2)ccc1C(=O)O [repaglinide]	0 (inactive)
O=C(Cn1ccnc1[N+](=O)[O-])NCc1ccccc1 [benznidazole]	0 (inactive)
CCCc1nn(C)c2c(=O)[nH]c(-c3cc(S(=O)(=O)N4CCN(C)CC4)ccc3OCC)nc12 [Sildenafil citrate]	0 (inactive)
CCN(CC)CC(=O)Nc1c(C)cccc1C [lidocaine]	0 (inactive)
COc1ccc([C@@H]2Sc3ccccc3N(CCN(C)C)C(=O)[C@@H]2OC(C)=O)cc1 [diltiazem]	0 (inactive)
COc1ccc(CCN(C)CCCN2CCc3cc(OC)c(OC)cc3CC2=O)cc1OC [zatebradine]	0 (inactive)
CC(C)NCC(O)c1ccc(O)c(O)c1 (stereo not given) [Isoproterenol hydrochloride]	0 (inactive)
O=C(O)c1ccc(O)c2ncccc12	0 (inactive)
NCCCC[C@H](N[C@@H](CCc1ccccc1)C(=O)O)C(=O)N1CCC[C@H]1C(=O)O [lisinopril]	0 (inactive)
C#C[C@]1(O)CC[C@H]2[C@@H]3CCc4cc(OC5CCCC5)ccc4[C@H]3CC[C@@]21C [quinestrol]	0 (inactive)
O=C(NCc1ccccn1)Nc1nnc(-c2ccco2)o1	0 (inactive)
O=C1c2ccccc2C(Cc2ccncc2)(Cc2ccncc2)c2ccccc21	0 (inactive)
CCOC(=O)C(C)(C)Oc1ccc(Cl)cc1 [Clofibrate]	0 (inactive)
CC(C)(Sc1ccc(CCN(CCCCC2CCCCC2)C(=O)NC2CCCCC2)cc1)C(=O)O	0 (inactive)
O=c1[nH]cnc2c1ncn2[C@H]1CC[C@@H](CO)O1 [Didanosine]	0 (inactive)
CC(c1cc2ccccc2s1)N(O)C(N)=O (stereo not given) [zileuton]	0 (inactive)
COc1ccc2[nH]c(S(=O)Cc3ncc(C)c(OC)c3C)nc2c1 (stereo not given) [omeprazole]	0 (inactive)
